Source: PubChem BioAssay
NOD2-RIPK2 inh: NOD2-RIPK2 binding disruptors in cells, primary screen, fluorescence, CHO cells, BLA complementation | CCF4 ratio | Receptor-interacting serine/threonine-protein kinase 2 (Homo sapiens), O43353 | 360,000 compounds, 0.38% hits | AID 624267, 2012 | inhibition, % at 4.98 µM; in the data active means inhibition above about 21%
Target sequence (O43353 whole entry, looked up): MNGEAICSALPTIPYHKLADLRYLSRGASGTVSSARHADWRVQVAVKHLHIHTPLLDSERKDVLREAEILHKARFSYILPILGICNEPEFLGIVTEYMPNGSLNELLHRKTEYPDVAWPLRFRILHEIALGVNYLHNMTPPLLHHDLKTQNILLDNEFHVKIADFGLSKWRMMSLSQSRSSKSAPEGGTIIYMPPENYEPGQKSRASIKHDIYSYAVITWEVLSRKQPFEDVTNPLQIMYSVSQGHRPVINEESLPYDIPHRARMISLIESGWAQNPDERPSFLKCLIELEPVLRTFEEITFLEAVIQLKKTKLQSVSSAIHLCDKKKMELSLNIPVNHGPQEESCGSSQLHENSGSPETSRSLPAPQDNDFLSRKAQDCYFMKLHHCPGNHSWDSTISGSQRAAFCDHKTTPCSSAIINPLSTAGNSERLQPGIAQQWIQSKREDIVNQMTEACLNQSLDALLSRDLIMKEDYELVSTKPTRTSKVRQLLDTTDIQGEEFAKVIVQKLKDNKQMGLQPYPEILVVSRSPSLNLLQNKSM
HSF-1 act: HSF-1 activators, primary screen, NIH3T3-HGL cells, MG132 stress, luminescence, single point; 300,000 compounds, 1.7% hits; NIH3T3-HGL HSF-1 luciferase reporter, 8 h; 100% = twice DMSO control signal; activation, % at 9 µM;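 active means mean replicate activation of at least 50% with a set share of replicates each reaching 50%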
TLR4 MyD88 comp: inhibitors of TLR4-MyD88 association in cells, primary screen, cell-based, HeLa CL3-4, BLA complementation, FRET ratio; Toll-like receptor 4 (Homo sapiens) + Myeloid differentiation primary response protein …; HeLa CL3-4 TLR4/MyD88 BLA complementation; inhibition, % at 8.4 µM; 200,000 compounds, 0.18% hits; AID 861, 2007; in the data active means inhibition above about 25%
TLR9-MyD88 inh: inhibitors of TLR9-MyD88 association in cells, primary screen, cell-based, CHO, BLA complementation, fluorescence; CCF4 FRET ratio; inhibition, % at 4.98 µM; 340,000 compounds, 0.21% hits;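 active means inhibition above the mean over all tested compounds plus 3 SD, cut at about 21% in these data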
HSF1 inh: HSF1 inhibitors in luciferase reporter cells, primary screen, cell-based, NIH3T3, luminescence; NIH3T3-HGL HSE-luciferase, MG132-induced, luminescence 8 h; active compounds read low; activity change, negative = inhibition, % at 7.5 µM (by protocol); 300,000 compounds, 0.77% hits; AID 2098, 2009;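 active means more than half of replicate wells show activity change below -50%, luminescence cut by over half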;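 further: luciferase reports HSF-1 transcriptional activity via heat shock element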
Numbers stand for hits. The list is not random: actives were taken first. Their share in the collection is about 2.4%.

CCOC(=O)C(NS(=O)(=O)c1ccc(Br)cc1)C(C)C (stereo not drawn) was read as NOD2-RIPK2 inh inactive, HSF-1 act 55, TLR4 MyD88 comp inactive, TLR9-MyD88 inh inactive and HSF1 inh inactive.
`O=C(Nc1cccc(Cl)c1)c1ccc(S(=O)(=O)NCC2CCCO2)cc1` (stereo not drawn) gave NOD2-RIPK2 inh inactive, HSF-1 act inactive, TLR9-MyD88 inh inactive and HSF1 inh -88.5.
For CCN(CCCNC(=O)COc1cc(=O)n(C)c2ccccc12)c1cccc(C)c1 the results were NOD2-RIPK2 inh inactive, HSF-1 act 162, TLR4 MyD88 comp inactive, TLR9-MyD88 inh inactive and HSF1 inh inactive.
Screening CC(=O)Nc1ccc(S(=O)(=O)N[C@@H](C)C(=O)N2CCN(C/C=C/c3ccccc3)CC2)cc1 returned NOD2-RIPK2 inh inactive and TLR9-MyD88 inh inactive.
`O=[N+]([O-])c1nn(-c2ccc3c(c2)OCCO3)n(O)c1=NCc1ccc(F)cc1Cl` gave NOD2-RIPK2 inh inactive, HSF-1 act inactive, TLR4 MyD88 comp inactive, TLR9-MyD88 inh inactive and HSF1 inh inactive.
Screening Cc1ccccc1-c1cc(=O)c2c(O)cccc2o1 returned NOD2-RIPK2 inh inactive, HSF-1 act 57, TLR9-MyD88 inh inactive and HSF1 inh inactive.
O=C(Nc1ccccc1O)c1cccc(S(=O)(=O)Nc2ccccc2O)c1 was read as NOD2-RIPK2 inh inactive, HSF-1 act 123, TLR9-MyD88 inh inactive and HSF1 inh inactive.
`COc1ccc(NC2=C(Cl)C(=O)N(CCc3ccccc3)C2=O)cc1` gave NOD2-RIPK2 inh inactive, HSF-1 act 59, TLR4 MyD88 comp inactive, TLR9-MyD88 inh inactive and HSF1 inh inactive.
For CC1=CC2=C(OC1N(C)C)c1cccc3cccc(c13)C2=O (stereo not drawn) the results were NOD2-RIPK2 inh inactive, HSF-1 act 63, TLR4 MyD88 comp inactive, TLR9-MyD88 inh inactive and HSF1 inh inactive.
Screening c1ccc(CCc2ccncc2)cc1 returned NOD2-RIPK2 inh inactive, HSF-1 act 56.1, TLR9-MyD88 inh inactive and HSF1 inh inactive.
`CCC(C)(C)NC(=O)c1cc(C(=O)OC)cc([N+](=O)[O-])c1` gave NOD2-RIPK2 inh inactive, HSF-1 act inactive, TLR4 MyD88 comp inactive, TLR9-MyD88 inh inactive and HSF1 inh inactive.
`Cc1cc(N)n(-c2ccc(C(=O)O)cc2)n1` gave NOD2-RIPK2 inh inactive, HSF-1 act inactive, TLR4 MyD88 comp inactive, TLR9-MyD88 inh inactive and HSF1 inh -67.0.
For Fc1ccc(NC(=S)Nc2cccc3ccccc23)cc1 the results were NOD2-RIPK2 inh inactive, HSF-1 act inactive, TLR9-MyD88 inh inactive and HSF1 inh inactive.
For COc1ccc(N=c2sc3ccccc3n2C)cc1 the results were NOD2-RIPK2 inh inactive, HSF-1 act 54.7, TLR4 MyD88 comp inactive, TLR9-MyD88 inh inactive and HSF1 inh inactive.
`Cc1ccc2oc(=O)c(/C=C(\O)c3ccccc3)nc2c1` gave NOD2-RIPK2 inh inactive, HSF-1 act inactive, TLR4 MyD88 comp inactive, TLR9-MyD88 inh inactive and HSF1 inh inactive.
Screening O=C(CNC(=O)c1cc(Cl)nc2ccccc12)Nc1ccccc1Br returned NOD2-RIPK2 inh inactive and TLR9-MyD88 inh inactive.
`COc1ccc(-c2noc(-c3cc4ccccc4oc3=O)n2)cc1` gave HSF-1 act inactive, TLR4 MyD88 comp inactive and HSF1 inh inactive.
Screening CC(C)(C)NC(=O)c1ccc2c(c1)N(CC(=O)N1CCCCC1)C(=O)C(C)(C)O2 returned NOD2-RIPK2 inh inactive, HSF-1 act 65.9, TLR9-MyD88 inh inactive and HSF1 inh inactive.
For CC(=O)Nc1ccc2c(c1)C(=O)c1ccccc1C2=O the results were NOD2-RIPK2 inh inactive, HSF-1 act inactive, TLR4 MyD88 comp inactive, TLR9-MyD88 inh inactive and HSF1 inh inactive.
For Cc1ccc(S(=O)(=O)N2CCOCC2)cc1NC(=O)CSc1nnnn1C1CC1 the results were NOD2-RIPK2 inh inactive and TLR9-MyD88 inh inactive.
`Cc1cc(N2CCCC2)ccc1NC(=O)CN1C(=O)NC2(CCCCC2)C1=O` gave NOD2-RIPK2 inh inactive, HSF-1 act inactive, TLR9-MyD88 inh inactive and HSF1 inh inactive.
NC(=O)c1c(NC(=O)c2ccccc2)sc2c1CCc1ccccc1-2 was read as NOD2-RIPK2 inh inactive, HSF-1 act 74, TLR4 MyD88 comp inactive, TLR9-MyD88 inh inactive and HSF1 inh inactive.
`CN(C)c1ccc(C(=O)Nc2nc3c(s2)CCCC3)cc1` gave NOD2-RIPK2 inh inactive, HSF-1 act inactive, TLR4 MyD88 comp inactive, TLR9-MyD88 inh inactive and HSF1 inh inactive.
For Cc1nc2ccc(S(=O)(=O)NC(C(=O)Nc3nccs3)C(C)C)cc2s1 (stereo not drawn) the results were NOD2-RIPK2 inh inactive, HSF-1 act inactive, TLR4 MyD88 comp inactive, TLR9-MyD88 inh inactive and HSF1 inh inactive.
Screening Cc1cc(NC(=O)OC2CCCCC2)ccc1[N+](=O)[O-] returned NOD2-RIPK2 inh inactive, HSF-1 act 71, TLR9-MyD88 inh inactive and HSF1 inh inactive.
`COc1ccc(/C(C)=N/NC(=S)NCc2ccco2)cc1` gave NOD2-RIPK2 inh inactive, HSF-1 act 73, TLR4 MyD88 comp inactive, TLR9-MyD88 inh inactive and HSF1 inh inactive.
`CC(C)(C)C(=O)Cn1ncc(Cl)c(Cl)c1=O` gave NOD2-RIPK2 inh inactive, HSF-1 act inactive, TLR4 MyD88 comp inactive, TLR9-MyD88 inh inactive and HSF1 inh inactive.
`CSc1ncccc1C(=O)OCC(=O)c1cc(C)n(CC2CCCO2)c1C` (stereo not drawn) gave NOD2-RIPK2 inh inactive, HSF-1 act inactive, TLR9-MyD88 inh inactive and HSF1 inh -52.
O=C(N/N=C/C(Br)=C/c1ccccc1)NC1CCCCC1 was read as NOD2-RIPK2 inh inactive, HSF-1 act 58.5, TLR4 MyD88 comp inactive, TLR9-MyD88 inh inactive and HSF1 inh inactive.
For CNC(C)C#Cc1ccc2c(=O)c3ccccc3oc2c1 (stereo not drawn) the results were NOD2-RIPK2 inh inactive, HSF-1 act inactive, TLR9-MyD88 inh inactive and HSF1 inh inactive.
Screening CCOC(=O)Nc1ccc2c(c1)N(C(=O)CN(CC)CC)c1ccccc1C=C2 returned NOD2-RIPK2 inh inactive, HSF-1 act 74.0, TLR4 MyD88 comp inactive, TLR9-MyD88 inh inactive and HSF1 inh inactive.
Screening COc1ccc(CCN2C(=O)COc3ccccc3C2C(=O)Nc2c(C)cccc2C)cc1OC (stereo not drawn) returned NOD2-RIPK2 inh inactive.
Cc1cc(C)c2nc(C(F)(F)F)c(C#N)c(N)c2c1 was read as NOD2-RIPK2 inh inactive, HSF-1 act inactive, TLR4 MyD88 comp inactive, TLR9-MyD88 inh inactive and HSF1 inh -62.
For O=C(CNC(=O)c1ccc(Cl)cc1Cl)OCCOc1ccccc1F the results were NOD2-RIPK2 inh inactive and TLR9-MyD88 inh inactive.
For COc1cc(OC)cc(C(=O)NCC(=O)OCc2cc(=O)oc3cc(OC)ccc23)c1 the results were NOD2-RIPK2 inh inactive, HSF-1 act inactive, TLR9-MyD88 inh inactive and HSF1 inh inactive.
`Cc1cccc(CSc2nc3c(c(-c4cccs4)c2C#N)CN(C)CC3)c1` gave NOD2-RIPK2 inh inactive, HSF-1 act 77, TLR4 MyD88 comp inactive, TLR9-MyD88 inh inactive and HSF1 inh inactive.
